Records with an inconclusive call do not appear. A call without a number means that no potency is given here. The source made the active and inactive calls. Unless noted, calls follow the shape of the dose curve; as a rule, active = well fitted curve in the direction sought with a large enough effect; inconclusive = small, poorly fitted or top-dose-only effect, or another doubt; inactive = no such curve, though single readings can be large; an effect the other way counts as inactive or inconclusive.
Tests used:
[1] = target: Mitogen-activated protein kinase 10 (Mus musculus) (UniProt Q61831); assay: JNK3 AlphaScreen Assay (AID 530; active = well fitted curve in either direction with a large enough effect, not every such curve was filed as active;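 also: kinase came from lysate of stimulated human HepG2 cells; signal reports phosphorylation of biotinylated GST-cJun 1-79 at Ser73 with 10 µM ATP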); conditions: JNK3 lysate, c-Jun phosphorylation; series mostly up to 57.1 µM
Outline: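 Activity was read by AlphaScreen after JNK3-containing HepG2 lysate (cytokine pre-activated) phosphorylated biotinylated GST-cJun with 10 uM ATP at room temperature. Phospho-Ser73 cJun antibody with Protein-A acceptor beads provided detection.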

AA1029 = assay: qHTS profiling for inhibitors of Plasmodium falciparum proliferation (AID 504749); also: nearly all actives have a fitted effect of over 60% in size; also: potency is read from the fitted curve at half-maximal effect; conditions: P. falciparum in erythrocytes, SYBR Green DNA, 72 h; series mostly up to 28.7 µM
Outline: (§1)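 Each compound contacts P. falciparum-infected red blood cells for 72 h at 37 C; lysis buffer (Tris, EDTA, saponin, Triton X, SYBR Green I) is added and fluorescence measured next morning; values normalized to controls.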

CP260 = assay: as above; conditions: P. falciparum in erythrocytes, SYBR Green DNA, 72 h; series mostly up to 28.7 µM
Outline: as §1

CP286 = assay: as above; conditions: P. falciparum in erythrocytes, SYBR Green DNA, 72 h; series mostly up to 28.7 µM
Outline: as §1

DIV14 = assay: as above; conditions: P. falciparum in erythrocytes, SYBR Green DNA, 72 h; series mostly up to 28.7 µM
Outline: as §1

DIV17 = assay: as above; conditions: P. falciparum in erythrocytes, SYBR Green DNA, 72 h; series mostly up to 28.7 µM
Outline: as §1

ICS = assay: as above; conditions: P. falciparum in erythrocytes, SYBR Green DNA, 72 h; series mostly up to 28.7 µM
Outline: as §1

JCK = assay: as above; conditions: P. falciparum in erythrocytes, SYBR Green DNA, 72 h; series mostly up to 28.7 µM
Outline: as §1

N140 = assay: as above; conditions: P. falciparum in erythrocytes, SYBR Green DNA, 72 h; series mostly up to 28.7 µM
Outline: as §1

PC15 = assay: as above; conditions: P. falciparum in erythrocytes, SYBR Green DNA, 72 h; series mostly up to 28.7 µM
Outline: as §1

TAB165 = assay: as above; conditions: P. falciparum in erythrocytes, SYBR Green DNA, 72 h; series mostly up to 28.7 µM
Outline: as §1

[2] = target: DNA repair nuclease/redox regulator APEX1 (Homo sapiens) (UniProt P27695); assay: qHTS Validation Assay for Inhibitors of the Human Apurinic/apyrimidinic Endonuclease 1 (APE1) (AID 1705; also: potency is read from the fitted curve at half-maximal effect); conditions: purified APE1 endonuclease activity, fluorescence, titration; series mostly up to 57.1 µM
Outline: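 Human APE1 was preincubated with compound for 15 min at room temperature, then 50 nM (final) THF-abasic double-stranded DNA substrate bearing 5'-TAMRA and 3'-BHQ-2 was added. Incision-driven fluorescence rise (ex 525/em 598 nm) was read kinetically.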

[3] = Counterscreen for APE1 Inhibitors: Fluorescent Dye Displacement Validation Assay (AID 1707); conditions: fluorescent dye displacement from DNA; series mostly up to 57.1 µM
Outline: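 Counterscreen flags promiscuous DNA binders: compounds displacing ThO from duplex DNA (abasic THF site, 50 nM) reduce 540 nm emission (480 nm excitation). ThO 250 nM final; Tris-HCl pH 7.5 with NaCl, MgCl2 and Tween-20.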

[4] = target: Endonuclease 4 (Escherichia coli (strain K12)) (UniProt P0A6C1); assay: Counterscreen for APE1 Inhibitors: qHTS Validation Assay for Inhibitors of Endonuclease IV (AID 1708); conditions: E. coli endonuclease IV, DNA cleavage fluorescence; series mostly up to 57.1 µM
Outline: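 Conditions: 2 nM enzyme, 50 nM TAMRA/BHQ-2 substrate, pH 7.5 Tris buffer with 2 mM MgCl2, RT. Compound preincubation 15 min; readout three fluorescence reads 60 s apart, third-minus-first.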

[5] = qHTS for differential inhibitors of proliferation of Plasmodium falciparum line Dd2 (AID 1882); conditions: Potency: Plasmodium falciparum Dd2 proliferation inhibition; series mostly up to 28.7 µM; also: nearly all actives have a fitted effect of over 65% in size
Outline: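 SYBR Green DNA fluorescence (ex 485, em 535 nm) after overnight lysis quantifies parasite growth; compound exposure lasted 72 h at 37 C on infected red cells at 2.5% hematocrit, 0.3% parasitemia (final). Artemisinin 0.29 uM and vehicle wells define normalization.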

[6] = qHTS for differential inhibitors of proliferation of Plasmodium falciparum line W2 (AID 1883); conditions: Potency: Plasmodium falciparum W2 proliferation inhibition; series mostly up to 28.7 µM;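 also: potency is read from the fitted curve at half-maximal effect; parasites grown with compound for 72 h before lysis and staining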
[7] = target: ATP-dependent DNA helicase Q1 (Homo sapiens) (UniProt P46063); assay: qHTS Validation Assay for Inhibitors of RecQ-Like Dna Helicase 1 (RECQ1) (AID 2353); conditions: recombinant RECQ1 helicase DNA unwinding assay; series mostly up to 25.6 µM
Outline: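 RECQ1T1 50 nM; forked duplex (20 bp + 30-nt ss tails) 200 nM, ATP 2 mM final; pH 8.0, 2 mM MgCl2, 2.5 ug/ml poly(dI-dC); 15 min compound preincubation; discontinuous kinetic read over 2 h at RT.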

[8] = Quantitative high throughput screen for delayed death inhibitors of the malarial parasite plastid, 96 hour incubation (AID 488745); conditions: Plasmodium falciparum growth; series mostly up to 28.7 µM;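 also: luciferase-expressing P. falciparum in erythrocytes at 2% hematocrit and 0.1% parasitemia; nearly all actives have a fitted effect of over 70% in size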
Outline: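 Readout is firefly luciferase luminescence from an integrated reporter in P. falciparum; lower signal marks inhibited growth. Cultures at 2% hematocrit and 0.1% parasitemia were treated with compound across two generations (96 h, 37 C, 5% CO2).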

[9] = Quantitative high throughput screen for delayed death inhibitors of the malarial parasite plastid, 48 hour incubation (AID 488752); conditions: Plasmodium falciparum growth; series mostly up to 28.7 µM; also: nearly all actives have a fitted effect of over 65% in size
Outline: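 First, compound was pinned into RPMI 1640 medium containing 0.5% Albumax. Next, reporter-parasite-infected erythrocytes were added to 2% hematocrit and 0.1% parasitemia. After 48 h at 37 C under 5% CO2, luciferase detection reagent was added and luminescence read.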

[10] = target: Galactokinase (Homo sapiens) (UniProt P51570); assay: qHTS Validation Assay for Inhibitors of Human Galactokinase (GALK) (AID 493189); conditions: purified human GALK enzyme activity, qHTS 7-point titration; series mostly up to 57.5 µM
Outline: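 GALK (5 nM) with 35 uM ATP and 100 uM galactose in HEPES pH8.0, MgCl2, NaCl, DTT, BSA; 1 h at room temperature. Residual ATP read by Kinase-Glo Plus luminescence after 10 min.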

ATP-dependent DNA helicase Q1 (Homo sapiens), sequence (P46063 whole entry, looked up): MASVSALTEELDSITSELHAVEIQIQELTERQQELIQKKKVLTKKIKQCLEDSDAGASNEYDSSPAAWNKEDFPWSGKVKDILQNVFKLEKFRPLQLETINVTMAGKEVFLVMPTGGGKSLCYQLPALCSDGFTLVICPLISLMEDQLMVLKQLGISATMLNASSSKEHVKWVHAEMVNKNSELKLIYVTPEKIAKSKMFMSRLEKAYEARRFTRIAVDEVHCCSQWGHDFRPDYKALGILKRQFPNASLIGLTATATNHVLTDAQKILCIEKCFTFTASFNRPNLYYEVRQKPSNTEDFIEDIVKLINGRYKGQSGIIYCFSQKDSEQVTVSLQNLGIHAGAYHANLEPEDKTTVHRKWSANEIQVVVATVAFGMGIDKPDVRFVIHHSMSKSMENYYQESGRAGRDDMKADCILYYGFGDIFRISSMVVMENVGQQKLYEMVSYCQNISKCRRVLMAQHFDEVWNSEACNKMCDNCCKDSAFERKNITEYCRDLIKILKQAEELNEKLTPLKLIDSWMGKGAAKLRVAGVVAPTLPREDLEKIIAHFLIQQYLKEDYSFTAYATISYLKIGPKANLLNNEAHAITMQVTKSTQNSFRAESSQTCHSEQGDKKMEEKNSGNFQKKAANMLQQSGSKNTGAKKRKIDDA
Galactokinase (Homo sapiens), sequence (P51570 whole entry, looked up): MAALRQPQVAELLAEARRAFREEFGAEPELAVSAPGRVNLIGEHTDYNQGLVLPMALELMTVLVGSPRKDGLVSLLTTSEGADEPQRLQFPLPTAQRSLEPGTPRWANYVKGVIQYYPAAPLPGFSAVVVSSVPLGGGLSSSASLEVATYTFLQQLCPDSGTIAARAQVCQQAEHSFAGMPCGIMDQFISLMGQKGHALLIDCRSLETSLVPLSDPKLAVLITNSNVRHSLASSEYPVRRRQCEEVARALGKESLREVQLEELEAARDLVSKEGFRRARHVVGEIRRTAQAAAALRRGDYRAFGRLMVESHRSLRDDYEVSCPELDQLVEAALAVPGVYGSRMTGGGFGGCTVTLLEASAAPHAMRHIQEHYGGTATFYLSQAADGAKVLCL
DNA repair nuclease/redox regulator APEX1 (Homo sapiens), sequence (P27695 whole entry, looked up): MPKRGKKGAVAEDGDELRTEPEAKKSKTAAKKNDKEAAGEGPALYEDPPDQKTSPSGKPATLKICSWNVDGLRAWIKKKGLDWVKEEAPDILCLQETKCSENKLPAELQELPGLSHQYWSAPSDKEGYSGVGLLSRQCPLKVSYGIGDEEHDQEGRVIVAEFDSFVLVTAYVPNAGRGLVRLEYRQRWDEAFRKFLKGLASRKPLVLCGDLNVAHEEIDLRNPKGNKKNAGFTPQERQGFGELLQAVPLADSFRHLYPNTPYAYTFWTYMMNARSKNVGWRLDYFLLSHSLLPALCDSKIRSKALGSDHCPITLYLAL

SMILES | outcome [1] | Potency (AA1029) | Potency (CP260) | Potency (CP286) | Potency (DIV14) | Potency (DIV17) | Potency (ICS) | Potency (JCK) | Potency (N140) | Potency (PC15) | Potency (TAB165) | Potency [2] | Potency [3] | outcome [4] | Potency [5] | Potency [6] | Potency [7] | Potency [8] | Potency [9] | outcome [10]
C[C@@]12C(=O)OC(=O)[C@]1(C)[C@H]1CC[C@@H]2O1 | inactive | 3.16 µM (active) | 0.631 µM (active) | 2.82 µM (active) | 1.14 µM (active) | 2.03 µM (active) | 3.98 µM (active) | 3.98 µM (active) | 4.47 µM (active) | 3.98 µM (active) | 2 µM (active) |  |  |  |  |  |  |  |  | 
CN(CCOc1ccc(C[C@H](Nc2ccccc2C(=O)c2ccccc2)C(=O)O)cc1)c1ccccn1 | inactive |  |  |  |  |  |  |  |  |  |  | inactive | inactive | inactive | inactive | 8.91 µM (active) | inactive | inactive | inactive | inactive
CC(/C=C1\SC(=S)N(CC(=O)O)C1=O)=C\c1ccccc1 |  | inactive | inactive | inactive | inactive | inactive | inactive | inactive | inactive | inactive | inactive |  |  |  |  |  |  |  |  | 
C[C@H]1CC2[C@@H]3CCC4=CC(=O)C=C[C@]4(C)[C@@]3(F)[C@@H](O)C[C@]2(C)[C@@]1(O)C(=O)CO (stereo not given in full) |  |  |  |  |  |  |  |  |  |  |  | 39.8 µM (active) | inactive | inactive | inactive | 10 µM (active) | inactive | inactive | inactive | inactive

Reference: PubChem BioAssay (NCATS)
